Sampled rows, rich in hits. Any-hit rate of the full collection: about 2.8%.
MsrA inhibitor = bovine MsrA inhibition; purified bovine MsrA, absorbance read-out; inhibition, % at 15.5 µM; hit rate 0.75% among 360,000; AID 651718; in the data active = inhibition above about 4.5%;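 note: 0% = vehicle wells with enzyme and 100% = reference inhibitor wells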
MsrA act = activators of bovine methionine sulfoxide reductase A; purified bovine MsrA, absorbance read-out; activation, % at 10.6 µM; hit rate 0.3% among 360,000; in the data active = activation above about 7.5%;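 note: 0% = vehicle and 100% = reference activator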
SMARCA2 activ = increases SMARCA2 function in MMTV reporter cells; activation, % at 9.1 µM; MG213 cells, MMTV-luciferase reporter, dexamethasone, overnight; hit rate 1% among 370,000; in the data active = activation above about 7.8%;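 note: 0% = vehicle wells and 100% = reference activator wells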
proKLK7 act = activates the human kallikrein-7 zymogen | P49862 | purified proKLK7, EDANS-DABCYL substrate fluorescence; 100% is mature enzyme control, 0% vehicle | activation, % at 7 µM | hit rate 0.9% among 370,000 | AID 652039;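 active = activation above the mean of all tested compounds plus 3 SD, computed per campaign excluding outliers beyond control limits, cut at about 13% in these data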
Target sequence (P49862 whole entry, looked up): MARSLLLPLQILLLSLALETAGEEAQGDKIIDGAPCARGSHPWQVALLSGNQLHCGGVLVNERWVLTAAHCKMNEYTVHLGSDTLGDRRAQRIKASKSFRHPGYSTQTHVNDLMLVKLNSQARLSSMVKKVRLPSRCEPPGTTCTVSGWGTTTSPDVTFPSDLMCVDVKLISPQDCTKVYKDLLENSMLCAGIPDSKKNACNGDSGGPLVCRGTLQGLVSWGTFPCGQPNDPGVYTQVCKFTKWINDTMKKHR
SMARCA2 act conf = confirmation of SMARCA2 (BRM) function activators; AID 652260; shares compounds with SMARCA2 activ; activation, % at 9.1 µM; MG213 cells, MMTV-luciferase with dexamethasone, luminescence, overnight; MG213 cells expressing E1A, Rb sequestered; DMSO wells 0%, reference activator 100%; hit rate 30% among 3,500;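 active = activation above its plate's cutoff, the mean activation of tested wells plus 3 SD, cut at about 7.9% in these data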
GAL4-VP16 Luc = counter-screen for SMARCA2 activators: GAL4-VP16 luciferase reporter activation; shares compounds with SMARCA2 activ; HEK293 GAL4-VP16 pG5luc reporter, luciferase luminescence; scaled: DMSO wells 0%, SAHA wells 100%; activation, % at 9.1 µM; hit rate 41% among 3,500; AID 686939;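 active = activation above the solvent-only control well mean plus 3 SD, averaged across control plates, cut at about 5.2% in these data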
An asterisk follows results filed as active; . = no result given.

SMILES | MsrA inhibitor | MsrA act | SMARCA2 activ | proKLK7 act | SMARCA2 act conf | GAL4-VP16 Luc
Cn1c(CCC(=O)O)nc2cc(S(=O)(=O)N3CCCCC3)ccc21 | 0 | -2 | 11* | 0 | 0 | 0
COc1cc(OC)cc(C(=O)N[C@H](C(=O)NC23CC4CC(CC(C4)C2)C3)C(C)C)c1 | 0 | 0 | 9.9* | 1 | 1 | 0
Cc1ccccc1CSc1n[nH]c(NS(=O)(=O)c2ccccc2)n1 | 0 | -1 | 8.0* | 0 | -6 | 0
CCN(CC)CCNC(=O)c1ccc(NCN2C(=O)NC(c3ccccc3)(c3ccccc3)C2=O)cc1 | 1 | . | 8.0* | 0 | 3 | 2
CC(C)C(=O)Nc1ccccc1-c1nc2ccccc2[nH]c1=O | 1 | -3 | -1 | -3 | . | .
CCN(CC)C(=S)SCC(=O)Nc1nc(=O)c2ccccc2s1 | -1 | 1 | 8.5* | -1 | 2 | 2
COC(=O)c1ccc2nc(-c3ccc(F)cc3)c(Cc3ccccc3C(F)(F)F)n2c1 | -1 | -2 | 9.1* | 0 | -1 | -1
CCCCN(CC)CCNC(=S)Nc1ccc2nc(N3CCN(C)CC3)cc(C)c2c1 | 1 | -1 | 5 | 3 | . | .
CC[C@]12c3[nH]c4cc(-c5ccco5)ccc4c3CCN1C(=O)[C@@H](CC(=O)NCC13CC4CC(CC(C4)C1)C3)C[C@@H]2C(=O)N1CCN(C(=O)c2ccco2)CC1 | 2 | -5 | -4 | -17 | . | .
Cc1sc2nc3c4ccccc4c(NCc4ccco4)nn3c(=O)c2c1C | 0 | -1 | 13* | -4 | 43* | 19*
Cc1cccc(/C(N)=N/OC(=O)c2ccco2)c1 | 0 | -6 | 9.3* | 0 | 19* | 11*
O=C(Nc1cccc(-c2ccc(N3CCOCC3)nn2)c1)c1cccc(Cl)c1 | 0 | -1 | 9.4* | 0 | 5 | 7.0*
COCCNc1nc(-c2ccc(OC)cc2C)c2sc(-c3ccccc3)cc2n1 | 1 | -5 | -1 | -5 | . | .
COc1ccccc1CNc1nc(C)c(C(=O)N(C)C)s1 | -1 | -3 | 1 | 0 | . | .
COc1ccc(/C=C/C(=O)NC(=S)Nc2ccc(S(=O)(=O)Nc3ccc(OC)nn3)cc2)cc1 | 4 | -6 | -1 | 0 | . | .
Cc1ccccc1Cn1cc(NS(=O)(=O)c2cn(C)nc2C)cn1 | 0 | -5 | 8.8* | 0 | -2 | 2
O=C(C[C@@H]1CC[C@H](NC(=O)c2ccc3c(c2)OCO3)[C@@H](CO)O1)NCc1ccc(F)cc1 | 0 | . | 1 | -1 | . | .
Cc1onc(-c2ccccc2)c1C(=O)N/N=C/C=C/c1ccccc1 | 3 | -3 | 3 | 0 | . | .
O=C(CCc1ccccc1)Nc1ccccc1[N+](=O)[O-] | 1 | -3 | 8.2* | 0 | 15* | 5.3*
COC(=O)/C=C1\OCc2ccc(C)cc21 | 1 | . | -2 | 0 | . | .
O=C(COC(=O)c1ccccn1)NCCc1ccc(Cl)cc1 | -1 | -2 | -6 | 0 | . | .
CCCCCCCCN1C(=O)[C@@H](CC(=O)N2CCCCC2)C[C@@]2(C(=O)OC)C1=C[C@H](C(C)(C)C)O[C@@H]2C | 0 | . | -2 | 0 | . | .
COc1ccc(NC(=O)c2ccc(Oc3ncccn3)cc2)cc1 | 0 | -15 | 9.4* | -1 | 2 | 4
CCOC(=O)N1CCN(C(=O)c2ccc3c(=O)n(Cc4ccc(Cl)cc4)c(=S)[nH]c3c2)CC1 | 0 | -1 | 8.2* | 0 | -4 | 1
N#C/C(=C\c1ccc(OCc2ccc(C(=O)O)cc2)cc1)C(=O)N1CCOCC1 | 4 | -6 | 10* | -1 | 2 | 15*
SMILES | MsrA inhibitor | MsrA act | SMARCA2 activ | proKLK7 act | SMARCA2 act conf | GAL4-VP16 Luc
COc1ccc(CNC(=O)CSc2nnnn2C)cc1OC | -1 | -4 | 8.5* | 0 | 2 | 1
O=C(c1ccccc1I)N1CCC(Oc2cccnc2)CC1 | . | . | 0 | 0 | . | .
CC(=O)Nc1cccc(-c2ccnc3c2CC(C)(C(=O)NCc2cccs2)O3)c1 (stereo not given) | 1 | -2 | -6 | 0 | . | .
Clc1ccc2c(NCCNC3CCCCC3)ccnc2c1 | 1 | -5 | 12* | 1 | -10 | 1
CCCCC(=O)Nc1ccc2c(c1)nc1n2CCSC1 | 0 | -3 | 8.1* | -10 | 8.0* | 5.8*
CCCCOCC1CN(CCCC)S(=O)(=O)c2c(Oc3ccc(C)cc3)cccc2O1 (stereo not given) | 1 | . | -2 | 1 | . | .
N#C/C(=C\c1ccc([N+](=O)[O-])cc1)c1ccccn1 | 3 | -4 | 10* | 0 | 6 | 6.7*
N/C(=N\OC(=O)c1ccc(Cl)cc1Cl)c1ccncc1 | 1 | -7 | 12* | 1 | 11* | 20*
Cc1ccc2c(=O)cc(C(=O)NCc3ccccc3)oc2c1C | 0 | 0 | -2 | 0 | . | .
Clc1ccc(/C=C\c2nccc3c2[nH]c2ccccc23)cc1 | 3 | -2 | 0 | -6 | . | .
CCOC(=O)[C@]12CCCC=C1N(CCCOC)C(=O)[C@@H]2CC(=O)NCCCCc1ccccc1 | . | . | -2 | 1 | . | .
Cc1ccc(C=C2C=C(c3ccccc3)OC2=O)cc1 | 0 | -2 | 8.6* | 0 | 0 | 6.1*
O=C(C1CCN(S(=O)(=O)c2ccc3[nH]c(=O)oc3c2)CC1)N1CCCC1 | . | . | 2 | 0 | . | .
CC(=O)c1cccc(OCC(=O)c2cc(C)n(-c3cc(C)on3)c2C)c1 | 2 | -7 | -5 | 0 | . | .
O=C(c1cc2c(ccc3ccccc32)o1)N1CCCCC1 | 0 | -1 | 7 | 0 | . | .
CC1CCCN(CCCNC(=O)c2cc3c(Cl)nc4ccccc4c3s2)C1 (stereo not given) | -1 | -2 | 15* | 0 | 26* | 2
CC(Oc1ccc2c3c(c(=O)oc2c1)CCCC3)C(=O)NCC1CCC(C(=O)O)CC1 (stereo not given) | 0 | -2 | -2 | 0 | . | .
COCCN1CCN(C(=O)c2cc(COc3ccc(Cl)cc3OC)on2)CC1 | 0 | -11 | 8.3* | 0 | 14* | 9.7*
CCNC(=O)C1(C)CCCN(C(=O)c2ccc(C(F)(F)F)nc2C)C1 (stereo not given) | 1 | -2 | -4 | -1 | . | .
Cc1ccc(-c2nc(-c3ccncc3)no2)cc1C | 1 | -7 | 6 | 0 | . | .
CCOc1ccccc1NC(=O)CSc1nc2ccccc2nc1N1CCCC1 | 0 | -4 | 8.3* | -1 | -3 | 0
COc1ccc(N2CC(C(=O)Nc3cccc(C)n3)CC2=O)cc1 (stereo not given) | -1 | -4 | 8.0* | -1 | 1 | 2
Cc1nc(N)sc1C(=O)N/N=C/c1ccccc1[N+](=O)[O-] | 3 | -18 | 4 | 0 | . | .

Source: PubChem (The Scripps Research Institute Molecular Screening Center)
